The values that follow come from PubChem BioAssay (Tox21).

Where “and” joins values, the source holds several entries; their conditions need not be identical. Identical values can stand only once. Results filed as inconclusive are left out. The source holds several records for some structures; these can differ, active in one and inactive in another. Calls of active or inactive are those of the source. Unless noted, the call rests on the fitted dose curve; in most records, active means well fitted curve in the direction sought with a large enough effect in the repeat runs; inconclusive means weak or mixed curves; inactive means no such curve, though single readings can be large; an effect the other way counts as inactive or inconclusive.

The nature of assay [1]: qHTS assay to identify small molecule antagonists of the androgen receptor (AR) signaling pathway using the MDA cell line in the presence of 0.5 nM R1881 - cell viability counter screen (AID 1259242). Further: nearly all actives have a fitted effect of over 45% in size. Further: potency means the concentration at half of the fitted maximal effect. In short, it runs like this: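 Viability of MDA-kb2 cells was multiplexed with the luciferase AR readout; after 16 hr with compounds and R1881 at 0.5 nM final, CellTiter-Fluor fluorescence was recorded.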
(qHTS replaces the single test concentration by a dilution series.)

Assay [2] is described as follows: qHTS assay to identify small molecule HDAC inhibitors (AID 1259364).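 Further: wild-type HCT-116 cells with endogenous class I/II HDAC activity; top concentration of the series differs between compounds; nearly all actives have a fitted effect of over 45% in size.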 The method, boiled down: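 Read-out: luminescence of HDAC-Glo I/II reagent, 30 min RT, reflecting class I/II deacetylase activity in whole HCT-116 cells pre-exposed 2 h to DMSO-dissolved compounds.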
The nature of assay [3]: qHTS assay to identify small molecule HDAC inhibitors - cell viability counter screen (AID 1259365). Further: series mostly up to about 92 µM; nearly all actives have a fitted effect of over 50% in size. The method, boiled down:
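Wild-type HCT-116 cells were seeded at 1,500 per well, incubated overnight at 37 C, then exposed to compounds in DMSO for 2hr. Viability was read by CellTiter-Glo luminescence after 30min at room temperature.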

Assay [4] in a line: qHTS assay to identify small molecule agonists of the sonic hedgehog signaling (Shh) pathway - cell viability counter screen (AID 1259366). Further: nearly all actives have a fitted effect of over 50% in size. Further: potency means the concentration at half of the fitted maximal effect. In short, it runs like this: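 NIH/3T3-derived 3T3 Gli1-Luc cells (stable Gli1-responsive firefly luciferase reporter) were seeded, rested 4 hr at 37 C/5% CO2, then exposed to compounds in DMSO for 24 hr; viability was read by CellTiter-Fluor fluorescence in the same wells.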

The nature of assay [5]: qHTS assay to identify small molecule antagonists of the sonic hedgehog signaling (Shh) pathway - cell viability counter screen (AID 1259367). Further: nearly all actives have a fitted effect of over 55% in size. Further: potency means the concentration at half of the fitted maximal effect. The method, boiled down:
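Cells: 3T3 Gli1-Luc, 2,000/well, 4 hr pre-incubation. Compounds in DMSO, then conditioned medium. Incubation 24 hr, 37C, 5% CO2. CellTiter-Fluor at 23 hr, 1 hr, fluorescence.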

A short description of assay [6]: qHTS assay to identify small molecule agonists of the sonic hedgehog signaling (Shh) pathway (AID 1259368; calls by dose curve; further: series mostly up to about 92 µM; nearly all actives have a fitted effect of over 15% in size). In short, it runs like this: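 A Gli1 transcriptional response element controlled firefly luciferase in 3T3Gli1-Luc cells. Compounds and a positive control were added 4 hr after plating, and cells were incubated a further 24 hr at 37 C before luminescence detection.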

Assay [7] can be described thus: qHTS assay to identify small molecule antagonists of the sonic hedgehog signaling (Shh) pathway (AID 1259369; calls by dose curve; further: nearly all actives have a fitted effect of over 45% in size; further: potency means the concentration at half of the fitted maximal effect). The method, boiled down:
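For antagonist detection, the reporter line received test compounds together with conditioned medium, incubated 24hr at 37 C, 5% CO2, then luminescence was recorded following 30min room-temperature luciferase reagent incubation.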

Assay [8] is described as follows: qHTS assay to identify small molecule agonists of the androgen receptor (AR) signaling pathway in the presence of an antagonist - cell viability counter screen (AID 1259379). Further: nearly all actives have a fitted effect of over 25% in size. Further: potency means the concentration at half of the fitted maximal effect.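 On activity change, negative = cytotoxicity: MDA-kb2 human breast cancer cells carrying an MMTV luciferase reporter; series mostly up to about 92 µM.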 The method, boiled down:
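Seed MDA-kb2 at 3,000 cells/well; incubate 5 hr, 37C, 0% CO2. Add nilutamide to 3.0uM final, then pin compounds at 15 concentrations. Incubate 16 hr. Add CellTiter-Fluor at 15 hr, read fluorescence after 1 hr.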

A short description of assay [9]: qHTS assay to identify small molecule agonists of the estrogen receptor beta (ER-beta) signaling pathway - cell viability counter screen (AID 1259380). Further: nearly all actives have a fitted effect of over 30% in size. Further: potency means the concentration at half of the fitted maximal effect. The method, boiled down:
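CellTiter-Glo read, 30 min RT, same wells as bla assay; cells ER-beta-UAS-bla HEK293T; 16 hr compound, 37C; medium 2% charcoal-stripped FBS.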

Assay [10] in a line: qHTS assay to identify small molecule antagonists of the estrogen receptor beta (ER-beta) signaling pathway - cell viability counter screen (AID 1259382). Further: nearly all actives have a fitted effect of over 55% in size. Further: potency means the concentration at half of the fitted maximal effect. On activity change, negative = cytotoxicity: series mostly up to about 92 µM. The method, boiled down:
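In this multiplexed counter screen, cells were seeded at 2,000 per well in medium with 2% charcoal-stripped FBS and incubated 6 hr before compound and 1nM final E2 were added. Sixteen hours later, ATP-based luminescence reported viability.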

Assay [11] in a line: qHTS assay to identify small molecule agonists or antagonists of the thyroid stimulating hormone receptor (TSHR) signaling pathway - wild type cell line counter screen (AID 1259384; calls by dose curve). In short, it runs like this: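 Counter screen in untransfected Hek293: compounds (15-point titration, triplicate) plus phosphodiesterase inhibitor Ro20-1724 added after 18 h plating; 30 min RT. Intracellular cAMP via competitive d2/cryptate immunoassay, 1 h incubation.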

The target in assay [12] is Thyrotropin receptor (Homo sapiens) (UniProt P16473). The assay is described as follows: qHTS assay to identify small molecule antagonists of the thyroid stimulating hormone receptor (TSHR) signaling pathway (AID 1259385; calls by dose curve; further: nearly all actives have a fitted effect of over 20% in size; further: potency means the concentration at half of the fitted maximal effect). In short, it runs like this: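 Antagonist mode: compound-treated TSHR-expressing HEK293 cells were stimulated with 1.5 ng/mL TSH (final) in presence of Ro20-1724 for 30 min at RT. HTRF cAMP detection after 1 h; each compound tested at 15 concentrations, triplicate.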

A short description of assay [13]: qHTS assay to identify small molecule agonists of the estrogen receptor alpha (ER-alpha) signaling pathway in the presence of an antagonist - cell viability counter screen (AID 1259386).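 Further: cells exposed to compounds for 22 h at 37 °C before the viability read; nearly all actives have a fitted effect of over 30% in size.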 Further: potency means the concentration at half of the fitted maximal effect. On activity change, negative = cytotoxicity: series mostly up to about 92 µM. The method, boiled down: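 Viability counter screen using VM7Luc4E2 (full-length ER-alpha, four ERE-luciferase). The cells were treated with compounds alongside ICI-182,780 10.0nM for 22hr, and live-cell protease fluorescence was quantified with CellTiter-Fluor.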

In assay [14] the target is Estrogen receptor (Homo sapiens) (UniProt P03372). The assay is described as follows: qHTS assay to identify small molecule antagonists of the estrogen receptor alpha (ER-alpha) signaling pathway using the BG1 cell line in the presence of 0.1 nM 17-beta-estradiol (AID 1259244). Further: nearly all actives have a fitted effect of over 50% in size. In short, it runs like this: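 Estradiol at 0.1 nM (final) stimulates the endogenous ER-alpha of VM7Luc4E2 cells carrying an ERE-driven luciferase; compounds are co-incubated 22 h at 37C and luciferase output quantified by luminescence.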

Assay [15] in a line: qHTS assay to identify small molecule phospholipidosis (PLD) inducers (AID 1259344; active means well fitted curve in the direction sought with a large enough effect; an effect the other way counts as inactive or inconclusive). The method, boiled down:
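Phospholipidosis is scored by imaging LipidTOX-stained pits in HepG2 cells exposed to compound for 24 h at 37 C; pit counts and integrated intensities per well and per cell serve as outputs.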

Assay [16] addresses Estrogen receptor beta (Homo sapiens) (UniProt Q92731). Description: qHTS assay to identify small molecule agonists of the estrogen receptor beta (ER-beta) signaling pathway (AID 1259377; active means well fitted activation curve with a large enough effect in the signal ratio in the repeat runs, not every such curve was filed as active; the % refers to the signal ratio). The method, boiled down:
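ER-beta-UAS-bla HEK293T (GripTite) cells carrying a UAS-driven beta-lactamase reporter, in medium with 2% charcoal-stripped FBS, were exposed to compounds for 16 hr at 37C; LiveBLAzer B/G FRET substrate was then added and fluorescence read after 2 hours at room temperature.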

For assay [17] the target is unchanged. Description: qHTS assay to identify small molecule antagonists of the estrogen receptor beta (ER-beta) signaling pathway (AID 1259378; active means well fitted inhibition curve with a large enough effect in the signal ratio in the repeat runs, not every such curve was filed as active; the % refers to the signal ratio). The method, boiled down: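 Antagonist mode: compounds added to beta-lactamase reporter HEK293T ER-beta-UAS cells stimulated with E2 (1nM final), 16 hr at 37C. LiveBLAzer B/G FRET substrate, 2 hours room temperature, fluorescence read-out.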

Assay [18] has as its target Androgen receptor (Homo sapiens) (UniProt P10275). Description: qHTS assay to identify small molecule antagonists of the androgen receptor (AR) signaling pathway using the MDA cell line in the presence of 0.5 nM R1881 (AID 1259243). Further: nearly all actives have a fitted effect of over 50% in size. In short, it runs like this: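 Reporter cells cultured without CO2 receive test chemicals, then 0.5 nM R1881 final; after 16 hr at 37C, ONE-Glo is added and light output recorded.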

For assay [19], the target named is Estrogen receptor (Homo sapiens) (UniProt P03372). The assay is described as follows: qHTS assay to identify small molecule agonists of the estrogen receptor alpha (ER-alpha) signaling pathway in the presence of an antagonist (AID 1259383; calls by dose curve; further: top concentration of the series differs between compounds; nearly all actives have a fitted effect of over 15% in size). The method, boiled down:
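Stably transfected VM7Luc4E2 reporter cells, kept 5 days in charcoal-stripped serum, received ICI-182,780 at 10.0nM final before compound addition. Following 22hr incubation at 37C and 5% CO2, luciferase signal was read by luminescence.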
On the % scale 0 is the no-effect control and ±100 the full control effect.

Chain of Estrogen receptor beta (Homo sapiens) (Q92731 whole entry, looked up): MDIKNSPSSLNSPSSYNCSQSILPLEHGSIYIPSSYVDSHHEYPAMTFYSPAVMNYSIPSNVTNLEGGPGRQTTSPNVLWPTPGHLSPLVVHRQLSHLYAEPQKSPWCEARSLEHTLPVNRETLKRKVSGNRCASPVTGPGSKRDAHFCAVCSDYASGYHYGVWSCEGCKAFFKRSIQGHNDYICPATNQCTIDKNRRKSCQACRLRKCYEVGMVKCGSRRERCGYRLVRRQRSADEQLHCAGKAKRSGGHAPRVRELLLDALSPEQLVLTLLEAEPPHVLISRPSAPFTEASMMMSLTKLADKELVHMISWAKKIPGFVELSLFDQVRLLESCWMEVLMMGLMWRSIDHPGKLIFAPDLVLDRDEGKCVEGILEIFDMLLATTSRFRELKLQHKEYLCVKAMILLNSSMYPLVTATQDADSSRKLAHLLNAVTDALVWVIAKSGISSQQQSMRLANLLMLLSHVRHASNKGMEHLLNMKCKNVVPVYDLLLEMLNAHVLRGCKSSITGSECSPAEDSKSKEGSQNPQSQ
Chain of Estrogen receptor (Homo sapiens) (P03372 whole entry, looked up): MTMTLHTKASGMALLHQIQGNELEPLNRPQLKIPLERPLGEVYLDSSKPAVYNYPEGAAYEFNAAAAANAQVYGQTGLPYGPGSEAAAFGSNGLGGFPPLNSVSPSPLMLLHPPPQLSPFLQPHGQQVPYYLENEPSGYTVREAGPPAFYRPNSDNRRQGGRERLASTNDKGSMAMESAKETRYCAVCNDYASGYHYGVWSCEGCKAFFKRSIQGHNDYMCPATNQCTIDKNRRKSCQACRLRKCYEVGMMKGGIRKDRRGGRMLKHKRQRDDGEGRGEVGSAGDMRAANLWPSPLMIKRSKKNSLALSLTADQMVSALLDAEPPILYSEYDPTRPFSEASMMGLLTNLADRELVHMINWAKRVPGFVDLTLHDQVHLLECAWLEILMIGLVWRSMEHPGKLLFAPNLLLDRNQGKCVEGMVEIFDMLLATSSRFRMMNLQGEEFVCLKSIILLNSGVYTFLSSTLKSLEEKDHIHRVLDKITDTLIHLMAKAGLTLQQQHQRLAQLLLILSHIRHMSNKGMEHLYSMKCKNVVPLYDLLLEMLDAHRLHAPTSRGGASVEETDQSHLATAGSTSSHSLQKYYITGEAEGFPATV
Chain of Thyrotropin receptor (Homo sapiens) (P16473 whole entry, looked up): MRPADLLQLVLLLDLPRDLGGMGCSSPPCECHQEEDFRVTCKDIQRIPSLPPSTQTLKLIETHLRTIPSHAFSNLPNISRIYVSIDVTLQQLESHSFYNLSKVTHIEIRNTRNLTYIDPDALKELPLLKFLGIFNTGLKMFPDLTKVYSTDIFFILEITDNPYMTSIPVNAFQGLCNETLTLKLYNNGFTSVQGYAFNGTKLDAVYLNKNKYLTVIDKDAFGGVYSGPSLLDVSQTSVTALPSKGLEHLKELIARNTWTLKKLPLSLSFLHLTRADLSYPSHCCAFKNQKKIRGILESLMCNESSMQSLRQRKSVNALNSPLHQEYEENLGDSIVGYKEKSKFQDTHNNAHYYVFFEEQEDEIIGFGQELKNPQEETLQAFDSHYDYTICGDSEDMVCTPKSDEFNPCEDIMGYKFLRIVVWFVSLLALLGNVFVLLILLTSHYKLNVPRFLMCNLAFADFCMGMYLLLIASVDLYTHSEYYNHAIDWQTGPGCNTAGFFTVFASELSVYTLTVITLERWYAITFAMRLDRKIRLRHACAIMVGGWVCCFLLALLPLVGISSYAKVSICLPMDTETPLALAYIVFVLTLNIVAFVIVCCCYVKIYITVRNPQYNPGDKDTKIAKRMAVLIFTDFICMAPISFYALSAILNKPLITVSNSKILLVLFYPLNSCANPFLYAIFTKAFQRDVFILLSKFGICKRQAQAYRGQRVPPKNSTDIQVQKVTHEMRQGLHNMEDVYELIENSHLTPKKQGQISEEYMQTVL
Chain of Androgen receptor (Homo sapiens) (P10275 whole entry, looked up): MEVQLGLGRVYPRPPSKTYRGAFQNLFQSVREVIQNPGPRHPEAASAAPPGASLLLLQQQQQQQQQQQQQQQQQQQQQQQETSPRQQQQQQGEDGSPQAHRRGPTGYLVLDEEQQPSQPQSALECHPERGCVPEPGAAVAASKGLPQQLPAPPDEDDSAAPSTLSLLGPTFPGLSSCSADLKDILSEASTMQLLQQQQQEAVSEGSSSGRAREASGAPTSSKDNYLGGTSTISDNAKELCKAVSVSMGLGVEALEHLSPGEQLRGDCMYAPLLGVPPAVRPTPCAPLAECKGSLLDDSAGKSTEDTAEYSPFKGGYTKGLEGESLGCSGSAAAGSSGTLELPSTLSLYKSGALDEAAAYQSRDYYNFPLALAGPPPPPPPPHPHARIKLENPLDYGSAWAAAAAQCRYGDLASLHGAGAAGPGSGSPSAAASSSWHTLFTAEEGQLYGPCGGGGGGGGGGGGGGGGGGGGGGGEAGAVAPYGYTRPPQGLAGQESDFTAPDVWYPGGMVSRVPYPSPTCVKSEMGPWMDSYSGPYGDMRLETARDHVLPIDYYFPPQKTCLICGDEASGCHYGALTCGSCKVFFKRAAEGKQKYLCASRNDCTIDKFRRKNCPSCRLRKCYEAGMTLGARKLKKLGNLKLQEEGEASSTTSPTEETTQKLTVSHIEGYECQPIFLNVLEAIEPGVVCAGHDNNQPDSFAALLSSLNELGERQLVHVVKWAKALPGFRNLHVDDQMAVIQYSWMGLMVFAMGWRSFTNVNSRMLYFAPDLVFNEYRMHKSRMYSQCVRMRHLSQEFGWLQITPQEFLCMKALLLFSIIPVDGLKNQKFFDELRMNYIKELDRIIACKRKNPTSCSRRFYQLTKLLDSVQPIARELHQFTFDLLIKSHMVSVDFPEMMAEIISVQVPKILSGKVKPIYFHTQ

As for `CN(C)CCCN1c2ccccc2CCc2ccc(Cl)cc21`, the Potency in assay [1] is 48.6 µM (active); in assay [4], 30.6 µM (active); in [5], 48.6 µM (active) and inactive; in assay [7], 15.4 µM (active) and 11.9 µM (active); in assay [8] it was 48.6 µM (active) and 33.5 µM (active); in assay [9], 24.3 µM (active) and 21.1 µM (active). Moreover, the Potency was 24.3 µM (active) and 18.8 µM (active) in assay [10]; 68.6 µM (active) and 29.8 µM (active) in [12]; 68.6 µM (active) in [13]. Further, the Potency entry in [2] was “inactive”. The result in assay [3], in assay [6] and in assay [11] was inactive.

`CCN(CC)CCNC(=O)c1cc(S(C)(=O)=O)ccc1OC`: the result in assay [14], in [3], in assay [6], in assay [16], in assay [17] and in [11] was inactive. Moreover, the Potency entry in assay [15], in assay [2], in assay [4], in assay [5], in [7] and in assay [8] was “inactive” in each case. In addition, the Potency entry in assay [9], in assay [10], in assay [12] and in assay [13] was “inactive” each time.

On to `CCSC(=O)N(CC(C)C)CC(C)C`, for which the Potency entry in [18], in [2], in assay [4], in assay [5], in assay [7] and in assay [8] was “inactive” throughout. Also, the Potency result in assay [9], in assay [10], in assay [19], in assay [12] and in [13] was “inactive” in each case. Moreover, the outcome in assay [14], in assay [3], in assay [6], in assay [16] and in assay [11] was inactive.

In the case of `CC(=O)CC(C)(C)C1CCCCC1`, the Potency entry in assay [1], in assay [2], in assay [4], in assay [5], in assay [8] and in [9] was “inactive” throughout. Moreover, the Potency result in assay [10] and in assay [13] was “inactive” in each case. The outcome in [14], in [3], in assay [16] and in assay [17] was inactive.

In the case of `CC(=O)OCC(=O)[C@@]1(O)CCC2C3CCC4=CC(=O)CC[C@]4(C)C3[C@@H](O)C[C@@]21C` (some centres not stated), the Potency result in [1], in [15], in assay [2], in assay [4], in [5] and in [7] was “inactive” in each case. Also, the Potency entry in assay [8], in [9], in assay [10], in assay [12] and in assay [13] was “inactive” throughout. Also, the compound was classed as inactive in assay [3], in assay [6], in assay [16], in assay [17] and in [11].

On to `OCCOc1ccc(OCCO)cc1`, for which the Potency entry in assay [1], in [2], in assay [4], in assay [5], in [7] and in assay [8] was “inactive” throughout. The Potency result in assay [9], in assay [10], in assay [19], in assay [12] and in [13] was “inactive” in each case. In addition, the outcome in [14], in assay [3] and in assay [11] was inactive.

For `CC(C)OC(=O)c1ccccc1`, the Potency entry in assay [1], in [2], in [4], in assay [5], in assay [8] and in [9] was “inactive” each time. Also, the Potency result in assay [10], in [12] and in [13] was “inactive” in each case. In addition, the outcome in assay [14], in assay [3], in [6], in assay [16] and in assay [17] was inactive.

As for `CCCCCCCCCCCCCC=O`, the viability change, negative = cytotoxic is -0.255% [at 8.39 µM] (inactive) in assay [1], 5.21% [at 8.39 µM] (inactive) in assay [4] and 0.0972% [at 8.39 µM] (inactive) in assay [5]. The activity change, negative = inhibition in [14] was 5.09% [at 8.39 µM] (inactive); in [2], -0.0684% [at 8.39 µM] (inactive); in assay [7] it was 13.4% [at 8.39 µM] (inactive); in [12], -5.31% [at 8.39 µM] (inactive). In addition, the activity change, negative = cytotoxicity in assay [3] was 1.26% [at 8.39 µM] (inactive); in [8], -0.261% [at 8.39 µM] (inactive); in [9], -3.43% [at 8.39 µM] (inactive); in assay [10], -3.46% [at 8.39 µM] (inactive); in [13], 2.15% [at 8.39 µM] (inactive). Further, the activity change in assay [6] was -0.008% [at 8.39 µM] (inactive). In addition, the activation was 5.64% [at 8.39 µM] (inactive) in [16] and -0.924% [at 8.39 µM] (inactive) in [19]. Further, in assay [17], the activity, negative = inhibition was -23.6% [at 8.39 µM] (inactive).
